Assay results reported in PubChem BioAssay AID1159580 (chemical genetic matrix, 2015).
In all, about 5,500 compounds went through this assay and about 2,000 (36%) were called active. Roughly 18% stayed inconclusive and do not appear here. No stated cut-off is given here; in the data, active means normalized growth mostly below about 0.91 (no sharp cut-off); inconclusive means no clear call, values can overlap the other calls; inactive means mostly above about 0.92. This is one part of the list.

Assay: chemical genetic growth profiling, strain panel (AID 1159580);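 further: tested at 20 µM; growth read once vehicle control cultures reached saturation at 30 °C; 1 = growth at the plate median or of vehicle wells; lower values mean less growth of the strain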
Conditions: growth OD

Measured: normalized growth

CC1(C)O[C@H]2[C@H](O)C[C@](O)(C(N)=O)C[C@H]2O1
inactive: S. cerevisiae deletion strains, locus YJR075W, strain HOC1, active compounds read low 1.03 | S. cerevisiae deletion strains, locus YKL009W, strain mrt4, active compounds read low 1.04 | S. cerevisiae deletion strains, locus YKL068W, active compounds read low 1.01 | S. cerevisiae deletion strains, locus YKL085W, strain MDH1 (second series), active compounds read low 1.03 | S. cerevisiae deletion strains, locus YKL085W, strain MDH1, active compounds read low 1.03 | S. cerevisiae deletion strains, locus YKL160W, strain elf1, active compounds read low 1 | S. cerevisiae deletion strains, locus YKL190W, strain CNB1, active compounds read low 1.02 | S. cerevisiae deletion strains, locus YKR001C, strain vps1, active compounds read low 1.06 | S. cerevisiae deletion strains, locus YKR026C, strain gcn3, active compounds read low 1.01 | S. cerevisiae deletion strains, locus YKR091W, strain srl3, active compounds read low 1.02 | S. cerevisiae deletion strains, locus YLL001W, strain dnm1, active compounds read low 0.999 | S. cerevisiae deletion strains, locus YLL026W, active compounds read low 1.01 | S. cerevisiae deletion strains, locus YLL041C, strain sdh2, active compounds read low 1.02 | S. cerevisiae deletion strains, locus YLR027C, strain aat2, active compounds read low 1.03 | S. cerevisiae deletion strains, locus YLR039C, strain RIC1, active compounds read low 1.25 | S. cerevisiae deletion strains, locus YLR058C, strain SHM2, active compounds read low 1.04 | S. cerevisiae deletion strains, locus YLR102C, strain apc9, active compounds read low 1.01 | S. cerevisiae deletion strains, locus YLR113W, strain HOG1, active compounds read low 1.02 | S. cerevisiae deletion strains, locus YLR221C, strain rsa3, active compounds read low 1.02 | S. cerevisiae deletion strains, locus YLR258W, strain gsy2, active compounds read low 1.01 | S. cerevisiae deletion strains, locus YLR262C, strain YPT6 (second series), active compounds read low 1.08 | S. cerevisiae deletion strains, locus YLR268W, strain sec22, active compounds read low 1.05 | S. cerevisiae deletion strains, locus YLR320W, strain mms22, active compounds read low 1.03 | S. cerevisiae deletion strains, locus YLR330W, strain CHS5, active compounds read low 1.02 | S. cerevisiae deletion strains, locus YLR342W, strain FKS1 (second series), active compounds read low 1.03 | S. cerevisiae deletion strains, locus YLR342W, strain FKS1, active compounds read low 1.01 | S. cerevisiae deletion strains, locus YLR357W, strain rsc2, active compounds read low 1.01 | S. cerevisiae deletion strains, locus YLR370C, strain arc18, active compounds read low 1.02 | S. cerevisiae deletion strains, locus YLR371W, strain rom2, active compounds read low 1.05 | S. cerevisiae deletion strains, locus YLR384C, strain iki3, active compounds read low 1.02 | S. cerevisiae deletion strains, locus YLR418C, strain cdc73, active compounds read low 1.09 | S. cerevisiae deletion strains, locus YML016C, strain PPZ1, active compounds read low 1.03 | S. cerevisiae deletion strains, locus YML032C, strain rad52, active compounds read low 1.03 | S. cerevisiae deletion strains, locus YML120C, strain ndi1, active compounds read low 1.01 | S. cerevisiae deletion strains, locus YML124C, strain tub3, active compounds read low 1.02 | S. cerevisiae deletion strains, locus YMR058W, strain fet3, active compounds read low 1.02 | S. cerevisiae deletion strains, locus YMR078C, strain ctf18, active compounds read low 1.03 | S. cerevisiae deletion strains, locus YMR125W, strain sto1, active compounds read low 1 | S. cerevisiae deletion strains, locus YMR129W, active compounds read low 1.01 | S. cerevisiae deletion strains, locus YMR205C, strain PFK2, active compounds read low 1.02 | S. cerevisiae deletion strains, locus YMR223W, strain ubp8, active compounds read low 1.05 | S. cerevisiae deletion strains, locus YMR231W, strain pep5, active compounds read low 1.01 | S. cerevisiae deletion strains, locus YMR307W, strain GAS1, active compounds read low 1.27 | S. cerevisiae deletion strains, locus YNL067W, strain RPL9B, active compounds read low 1.01 | S. cerevisiae deletion strains, locus YNL071W, strain lat1, active compounds read low 1.03 | S. cerevisiae deletion strains, locus YNL153C, strain GIM3, active compounds read low 1.05 | S. cerevisiae deletion strains, locus YNL183C, strain NPR1, active compounds read low 0.945 | S. cerevisiae deletion strains, locus YNL209W, strain ssb2, active compounds read low 1.02 | S. cerevisiae deletion strains, locus YNL233W, strain BNI4, active compounds read low 1.07 | S. cerevisiae deletion strains, locus YNL248C, strain rpa49, active compounds read low 1.01 | S. cerevisiae deletion strains, locus YNL250W, strain rad50, active compounds read low 1.06 | S. cerevisiae deletion strains, locus YNL271C, strain bni1, active compounds read low 1.04 | S. cerevisiae deletion strains, locus YNL298W, strain CLA4, active compounds read low 1.02 | S. cerevisiae deletion strains, locus YNL307C, strain MCK1, active compounds read low 1.03 | S. cerevisiae deletion strains, locus YNL322C, strain KRE1 (second series), active compounds read low 1.01 | S. cerevisiae deletion strains, locus YNL322C, strain KRE1, active compounds read low 1.02 | S. cerevisiae deletion strains, locus YNR049C, strain mso1, active compounds read low 1.02 | S. cerevisiae deletion strains, locus YNR052C, strain pop2, active compounds read low 1.03 | S. cerevisiae deletion strains, locus YOL012C, strain htz1 0.602 | S. cerevisiae deletion strains, locus YOL147C, strain pex11, active compounds read low 1.01 | S. cerevisiae deletion strains, locus YOR001W, strain rrp6, active compounds read low 1.04 | S. cerevisiae deletion strains, locus YOR061W, strain CKA2, active compounds read low 1.03 | S. cerevisiae deletion strains, locus YOR069W, strain VPS5, active compounds read low 1.02 | S. cerevisiae deletion strains, locus YOR070C, strain gyp1, active compounds read low 1.01 | S. cerevisiae deletion strains, locus YOR080W, strain dia2, active compounds read low 1.01 | S. cerevisiae deletion strains, locus YOR083W, strain WHI5, active compounds read low 1.02 | S. cerevisiae deletion strains, locus YOR106W, strain vam3, active compounds read low 1.01 | S. cerevisiae deletion strains, locus YOR136W, strain idh2, active compounds read low 1.04 | S. cerevisiae deletion strains, locus YOR144C, strain elg1, active compounds read low 1.01 | S. cerevisiae deletion strains, locus YOR184W, strain ser1, active compounds read low 1.06 | S. cerevisiae deletion strains, locus YOR231W, strain MKK1, active compounds read low 0.989 | S. cerevisiae deletion strains, locus YOR265W, strain rbl2, active compounds read low 1.01 | S. cerevisiae deletion strains, locus YOR270C, strain vph1, active compounds read low 1.06 | S. cerevisiae deletion strains, locus YOR290C, strain snf2, active compounds read low 1.03 | S. cerevisiae deletion strains, locus YOR316C, strain cot1, active compounds read low 1.02 | S. cerevisiae deletion strains, locus YPL051W, strain arl3, active compounds read low 0.997 | S. cerevisiae deletion strains, locus YPL055C, strain LGE1, active compounds read low 1.09 | S. cerevisiae deletion strains, locus YPL078C, strain atp4, active compounds read low 1.01 | S. cerevisiae deletion strains, locus YPL106C, strain sse1, active compounds read low 0.996 | S. cerevisiae deletion strains, locus YPL240C, strain hsp82, active compounds read low 1.01 | S. cerevisiae deletion strains, locus YPL241C, strain CIN2, active compounds read low 1.02 | S. cerevisiae deletion strains, locus YPL256C, strain CLN2, active compounds read low 0.995 | S. cerevisiae deletion strains, locus YPR119W, strain clb2, active compounds read low 1.03 | S. cerevisiae deletion strains, locus YPR141C, strain kar3, active compounds read low 1.03 | S. cerevisiae deletion strains, locus YPR163C, strain tif3, active compounds read low 1.04 | S. cerevisiae deletion strains, locus YPR167C, strain met16, active compounds read low 1.04 | S. cerevisiae deletion strains, strain wtn01, active compounds read low 1.03 | S. cerevisiae strains, strain wild type, active compounds read low 1.06
